Assay [1] can be described thus: qHTS assay to identify small molecule antagonists of the sonic hedgehog signaling (Shh) pathway (AID 1259369). Note: nearly all actives have a fitted effect of over 45% in size. The gist of the method:
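For antagonist detection, the reporter line received test compounds together with conditioned medium, incubated 24hr at 37 C, 5% CO2, then luminescence was recorded following 30min room-temperature luciferase reagent incubation.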
(Quantitative high-throughput screening tests each substance at several concentrations.)

For assay [2], the target named is Estrogen receptor beta (Homo sapiens) (UniProt Q92731). Briefly: qHTS assay to identify small molecule antagonists of the estrogen receptor beta (ER-beta) signaling pathway (AID 1259378; active = well fitted inhibition curve with a large enough effect in the signal ratio in the repeat runs, not every such curve was filed as active; the % refers to the signal ratio; note: potency is the fitted concentration of half-maximal effect). The gist of the method: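 ER-beta-UAS-bla HEK293T cells in 2% charcoal-stripped FBS medium treated with compound plus 1nM final 17-beta-estradiol for 16 hr at 37C. Beta-lactamase reporter read by FRET substrate fluorescence after 2 hours at room temperature.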

Assay [3] in a line: qHTS assay to identify small molecule agonists of the androgen receptor (AR) signaling pathway in the presence of an antagonist - cell viability counter screen (AID 1259379; active = well fitted curve in the direction sought with a large enough effect in the repeat runs; an effect the other way counts as inactive or inconclusive;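 note: MDA-kb2 human breast cancer cells carrying an MMTV luciferase reporter; series mostly up to about 92 µM; nearly all actives have a fitted effect of over 25% in size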). The gist of the method:
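Seed MDA-kb2 at 3,000 cells/well; incubate 5 hr, 37C, 0% CO2. Add nilutamide to 3.0uM final, then pin compounds at 15 concentrations. Incubate 16 hr. Add CellTiter-Fluor at 15 hr, read fluorescence after 1 hr.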

The nature of assay [4]: qHTS assay to identify small molecule antagonists of the estrogen receptor beta (ER-beta) signaling pathway - cell viability counter screen (AID 1259382; active = well fitted curve in the direction sought with a large enough effect in the repeat runs; an effect the other way counts as inactive or inconclusive; note: series mostly up to about 92 µM; nearly all actives have a fitted effect of over 55% in size). The gist of the method: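 In this multiplexed counter screen, cells were seeded at 2,000 per well in medium with 2% charcoal-stripped FBS and incubated 6 hr before compound and 1nM final E2 were added. Sixteen hours later, ATP-based luminescence reported viability.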

The target in assay [5] is Estrogen receptor (Homo sapiens) (UniProt P03372). Kind of assay: qHTS assay to identify small molecule agonists of the estrogen receptor alpha (ER-alpha) signaling pathway in the presence of an antagonist (AID 1259383). Note: top concentration of the series differs between compounds; nearly all actives have a fitted effect of over 15% in size. The essentials:
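Stably transfected VM7Luc4E2 reporter cells, kept 5 days in charcoal-stripped serum, received ICI-182,780 at 10.0nM final before compound addition. Following 22hr incubation at 37C and 5% CO2, luciferase signal was read by luminescence.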

The nature of assay [6]: qHTS assay to identify small molecule agonists or antagonists of the thyroid stimulating hormone receptor (TSHR) signaling pathway - wild type cell line counter screen (AID 1259384). The gist of the method:
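Wild-type Hek293 cells, 800/well, 18 h at 37C, then compound with Ro20-1724 for 30 min RT. cAMP by HTRF (cAMP-d2/anti-cAMP cryptate), 1 h RT, fluorescence read. 15 concentrations, triplicates.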

Assay [7] is described as follows: qHTS assay to identify small molecule agonists of the estrogen receptor alpha (ER-alpha) signaling pathway in the presence of an antagonist - cell viability counter screen (AID 1259386; active = well fitted curve in the direction sought with a large enough effect in the repeat runs; an effect the other way counts as inactive or inconclusive;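 note: series mostly up to about 92 µM; cells exposed to compounds for 22 h at 37 °C before the viability read; nearly all actives have a fitted effect of over 30% in size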). The essentials:
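Viability counter screen using VM7Luc4E2 (full-length ER-alpha, four ERE-luciferase). The cells were treated with compounds alongside ICI-182,780 10.0nM for 22hr, and live-cell protease fluorescence was quantified with CellTiter-Fluor.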

Assay [8] has as its target Progesterone receptor (Homo sapiens) (UniProt P06401). Kind of assay: qHTS assay to identify small molecule agonists of the progesterone receptor (PR) signaling pathway (AID 1346784). Note: nearly all actives have a fitted effect of over 30% in size. The gist of the method: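 Agonist qHTS: compounds pinned onto 3,000 PR-UAS-bla HEK 293T cells per well in charcoal-stripped serum medium, 16hr at 37C, then beta-lactamase activity measured by LiveBLAzer FRET fluorescence after 2 hours at room temperature.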

The target is the same in assay [9]. Kind of assay: qHTS assay to identify small molecule antagonists of the progesterone receptor (PR) signaling pathway (AID 1346795; active = well fitted inhibition curve with a large enough effect in the signal ratio in the repeat runs, not every such curve was filed as active; the % refers to the signal ratio; note: potency is the fitted concentration of half-maximal effect). The essentials:
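Antagonist mode with agonist R5020 at 1 nM final and 16 hr incubation at 37C. Reporter was beta-lactamase driven by UAS in HEK293T (PR-UAS-bla), 2% charcoal-stripped serum; signal from LiveBLAzer FRET substrate, 2 hr at room temperature.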

Assay [10] in a line: qHTS assay to identify small molecule antagonists of the progesterone receptor (PR) signaling pathway - cell viability counter screen (AID 1346798; active = well fitted curve in the direction sought with a large enough effect in the repeat runs; an effect the other way counts as inactive or inconclusive; note: series mostly up to about 92 µM; nearly all actives have a fitted effect of over 50% in size). The essentials: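 Cytotoxicity read as CellTiter-Glo luminescence (30 min, room temperature) in the same wells as the beta-lactamase readout. HEK293T PR-UAS-bla cells in charcoal-stripped 2% FBS received compound and R5020, then 16 h at 37C, 5% CO2.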

A short description of assay [11]: qHTS assay to identify small molecule agonists of the progesterone receptor (PR) signaling pathway - cell viability counter screen (AID 1346799). Note: nearly all actives have a fitted effect of over 45% in size. The gist of the method:
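Cytotoxicity measured by CellTiter-Glo luminescence (30 min, RT) in the same wells as the PR beta-lactamase agonist read. Those HEK293T cells had 16 h compound treatment at 37 C in 2% charcoal-stripped FBS medium.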

Assay [12] is described as follows: qHTS assay to identify small molecule antagonists of the TGF-beta/Smad signaling pathway - cell viability counter screen (AID 1346824; active = well fitted curve in the direction sought with a large enough effect in the repeat runs; an effect the other way counts as inactive or inconclusive; note: nearly all actives have a fitted effect of over 50% in size). The gist of the method: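 SBE-bla HEK 293T cells, incubated overnight, then compound plus 0.25 ng/mL TGF-beta1 (stock added) for 5 hr at 37 C. Viability was read in the same wells by CellTiter-Glo luminescence after 30 min at room temperature.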

A short description of assay [13]: qHTS assay to identify small molecule agonists of the TGF-beta/Smad signaling pathway - cell viability counter screen (AID 1346829; active = well fitted curve in the direction sought with a large enough effect in the repeat runs; an effect the other way counts as inactive or inconclusive; note: top concentration of the series differs between compounds; nearly all actives have a fitted effect of over 45% in size). The essentials: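 In parallel with the Smad reporter read, viability of HEK 293T cells stably carrying SBE-bla is quantified by ATP luminescence following 5 hr compound treatment.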
A short description of assay [14]: qHTS assay to identify small molecule agonists of the TGF-beta/Smad signaling pathway (AID 1346859; active = well fitted activation curve with a large enough effect in the signal ratio in the repeat runs, not every such curve was filed as active; the % refers to the signal ratio; note: series mostly up to about 77 µM). The gist of the method: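 Fluorescence (ex 405 nm; em 460 and 530 nm) was read 2 h after LiveBLAzer FRET substrate at RT. The preceding compound treatment of overnight-plated SBE-bla HEK293T cells lasted 5 h at 37 C.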
For assay [15], the target named is Thyrotropin-releasing hormone receptor (Homo sapiens) (UniProt P34981). Briefly: qHTS assay to identify small molecule antagonists of the thyrotropin-releasing hormone receptor (TRHR) signaling pathway (AID 1346877; active = well fitted inhibition curve with a large enough effect in the repeat runs, not every such curve was filed as active; note: series mostly up to about 51 µM). The gist of the method: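 Following an 18 h incubation at 37 °C and a 2 h calcium dye load, TRHR-HEK293 cells were exposed to compound (5 min, room temperature) and challenged with TRH, 1 nM final.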

For assay [16] the target is unchanged. Briefly: qHTS assay to identify small molecule agonists of the thyrotropin-releasing hormone receptor (TRHR) signaling pathway (AID 1346891). Note: series mostly up to about 58 µM. The gist of the method: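 Agonist-mode intracellular calcium readout: kinetic fluorescence over 3 min at 1 s intervals after compound addition to TRHR-HEK293 cells (18 h seeded, 2 h dye-loaded at 37 C). Fifteen concentrations, triplicates.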

Assay [17] is described as follows: qHTS assay to identify small molecule agonists of the estrogen receptor beta (ER-beta) signaling pathway - cell viability counter screen (AID 1259380; active = well fitted curve in the direction sought with a large enough effect in the repeat runs; an effect the other way counts as inactive or inconclusive; note: nearly all actives have a fitted effect of over 30% in size; note: potency is the fitted concentration of half-maximal effect). The essentials: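 CellTiter-Glo read, 30 min RT, same wells as bla assay; cells ER-beta-UAS-bla HEK293T; 16 hr compound, 37C; medium 2% charcoal-stripped FBS.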
The target of assay [18] is Thyrotropin receptor (Homo sapiens) (UniProt P16473). Briefly: qHTS assay to identify small molecule antagonists of the thyroid stimulating hormone receptor (TSHR) signaling pathway (AID 1259385). Note: nearly all actives have a fitted effect of over 20% in size. The essentials: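 TSHR-HEK293 cells (800/well) plated 18 h, then compounds with Ro20-1724 and TSH at 1.5 ng/mL final, 30 min at room temperature. cAMP quantified by HTRF (cAMP-d2/anti-cAMP-cryptate, 1 h); 15 concentrations in triplicate.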

For assay [19], the target named is Estrogen receptor beta (Homo sapiens) (UniProt Q92731). Briefly: qHTS assay to identify small molecule agonists of the estrogen receptor beta (ER-beta) signaling pathway (AID 1259377; active = well fitted activation curve with a large enough effect in the signal ratio in the repeat runs, not every such curve was filed as active; the % refers to the signal ratio). The essentials: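 Ratiometric beta-lactamase FRET read-out came after 2 h substrate loading at room temperature. It followed 16 h compound treatment at 37C of GripTite HEK293T cells carrying a UAS-bla reporter, plated in 2% charcoal-stripped FBS medium.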

Here are results for seven molecules from PubChem BioAssay (Tox21).

Values without a mark were called inactive. Results filed as inconclusive are left out. The source made the active and inactive calls. Unless noted, calls come from the whole dose curve.
% is set by controls: 0 for no effect and ±100 for the full control effect.

Estrogen receptor beta (Homo sapiens), sequence (Q92731 whole entry, looked up): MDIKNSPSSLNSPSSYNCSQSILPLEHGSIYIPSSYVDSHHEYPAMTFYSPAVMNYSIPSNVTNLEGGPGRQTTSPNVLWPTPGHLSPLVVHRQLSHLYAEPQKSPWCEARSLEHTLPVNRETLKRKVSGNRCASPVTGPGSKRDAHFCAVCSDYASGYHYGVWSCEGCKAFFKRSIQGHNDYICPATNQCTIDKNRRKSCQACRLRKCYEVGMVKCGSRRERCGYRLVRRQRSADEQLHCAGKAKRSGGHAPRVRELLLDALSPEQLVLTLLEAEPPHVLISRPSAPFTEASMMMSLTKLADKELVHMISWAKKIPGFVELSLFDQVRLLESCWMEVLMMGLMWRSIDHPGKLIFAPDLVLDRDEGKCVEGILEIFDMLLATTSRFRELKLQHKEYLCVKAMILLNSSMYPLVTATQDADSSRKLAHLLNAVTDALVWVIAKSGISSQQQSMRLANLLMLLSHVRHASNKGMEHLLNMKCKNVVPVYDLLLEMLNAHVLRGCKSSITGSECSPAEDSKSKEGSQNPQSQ
Progesterone receptor (Homo sapiens), sequence (P06401 whole entry, looked up): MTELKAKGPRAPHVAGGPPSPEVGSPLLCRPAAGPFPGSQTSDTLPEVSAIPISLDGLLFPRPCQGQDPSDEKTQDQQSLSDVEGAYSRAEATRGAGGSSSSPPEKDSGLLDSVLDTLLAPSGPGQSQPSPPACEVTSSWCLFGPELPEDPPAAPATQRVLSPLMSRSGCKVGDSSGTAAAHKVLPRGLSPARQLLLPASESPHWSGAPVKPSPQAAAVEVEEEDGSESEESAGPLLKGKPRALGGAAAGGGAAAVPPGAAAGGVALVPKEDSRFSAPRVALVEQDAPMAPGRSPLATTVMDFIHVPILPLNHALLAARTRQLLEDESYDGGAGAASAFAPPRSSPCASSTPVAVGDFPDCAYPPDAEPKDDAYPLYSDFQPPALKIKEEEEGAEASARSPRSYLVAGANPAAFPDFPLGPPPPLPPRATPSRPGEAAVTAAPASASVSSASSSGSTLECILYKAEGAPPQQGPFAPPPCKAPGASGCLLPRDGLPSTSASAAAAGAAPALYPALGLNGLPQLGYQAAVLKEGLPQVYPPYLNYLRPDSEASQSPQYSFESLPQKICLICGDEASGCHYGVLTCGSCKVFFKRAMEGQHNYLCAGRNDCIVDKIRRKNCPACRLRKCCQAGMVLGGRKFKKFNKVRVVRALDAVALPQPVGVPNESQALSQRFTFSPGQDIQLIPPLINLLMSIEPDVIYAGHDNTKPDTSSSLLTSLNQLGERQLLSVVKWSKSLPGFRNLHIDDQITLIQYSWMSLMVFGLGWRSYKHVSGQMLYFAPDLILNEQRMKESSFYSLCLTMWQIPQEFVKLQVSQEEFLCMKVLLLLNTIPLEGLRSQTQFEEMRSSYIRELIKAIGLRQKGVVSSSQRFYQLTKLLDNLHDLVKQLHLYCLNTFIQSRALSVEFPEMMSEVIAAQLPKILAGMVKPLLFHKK
Thyrotropin receptor (Homo sapiens), sequence (P16473 whole entry, looked up): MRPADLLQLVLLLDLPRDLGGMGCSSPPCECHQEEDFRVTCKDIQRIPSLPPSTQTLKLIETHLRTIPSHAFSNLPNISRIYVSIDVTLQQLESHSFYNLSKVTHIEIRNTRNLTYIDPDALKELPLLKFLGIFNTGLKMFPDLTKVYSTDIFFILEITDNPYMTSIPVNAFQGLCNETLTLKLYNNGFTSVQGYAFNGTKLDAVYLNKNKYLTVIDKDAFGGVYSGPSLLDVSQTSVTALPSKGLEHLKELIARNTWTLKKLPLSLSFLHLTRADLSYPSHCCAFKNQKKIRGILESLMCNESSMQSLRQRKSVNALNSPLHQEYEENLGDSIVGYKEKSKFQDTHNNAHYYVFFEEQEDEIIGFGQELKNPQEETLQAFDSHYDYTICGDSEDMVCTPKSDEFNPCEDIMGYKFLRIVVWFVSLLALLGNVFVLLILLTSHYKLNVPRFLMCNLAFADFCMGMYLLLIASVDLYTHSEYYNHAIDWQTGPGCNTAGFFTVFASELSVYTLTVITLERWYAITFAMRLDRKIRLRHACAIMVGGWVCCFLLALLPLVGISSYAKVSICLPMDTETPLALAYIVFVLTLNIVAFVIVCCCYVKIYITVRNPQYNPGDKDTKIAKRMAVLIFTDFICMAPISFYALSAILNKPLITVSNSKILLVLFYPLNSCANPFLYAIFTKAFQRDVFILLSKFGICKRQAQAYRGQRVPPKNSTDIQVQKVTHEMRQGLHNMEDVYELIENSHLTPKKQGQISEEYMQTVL
Estrogen receptor (Homo sapiens), sequence (P03372 whole entry, looked up): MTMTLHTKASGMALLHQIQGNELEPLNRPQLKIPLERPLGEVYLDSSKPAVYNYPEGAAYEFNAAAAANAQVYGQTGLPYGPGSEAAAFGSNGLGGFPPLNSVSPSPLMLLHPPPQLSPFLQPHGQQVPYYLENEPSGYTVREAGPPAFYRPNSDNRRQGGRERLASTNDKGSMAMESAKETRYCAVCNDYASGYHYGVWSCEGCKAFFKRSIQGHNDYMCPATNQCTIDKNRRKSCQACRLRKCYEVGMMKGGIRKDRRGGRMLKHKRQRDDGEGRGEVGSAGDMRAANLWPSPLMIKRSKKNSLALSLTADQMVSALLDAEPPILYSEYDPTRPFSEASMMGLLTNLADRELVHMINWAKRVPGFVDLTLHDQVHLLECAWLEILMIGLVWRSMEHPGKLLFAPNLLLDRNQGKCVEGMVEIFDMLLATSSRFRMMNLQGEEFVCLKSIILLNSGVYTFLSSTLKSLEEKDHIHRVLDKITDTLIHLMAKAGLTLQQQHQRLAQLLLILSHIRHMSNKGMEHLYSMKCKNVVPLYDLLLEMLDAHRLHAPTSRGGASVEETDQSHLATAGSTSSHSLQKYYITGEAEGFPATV
Thyrotropin-releasing hormone receptor (Homo sapiens), sequence (P34981 whole entry, looked up): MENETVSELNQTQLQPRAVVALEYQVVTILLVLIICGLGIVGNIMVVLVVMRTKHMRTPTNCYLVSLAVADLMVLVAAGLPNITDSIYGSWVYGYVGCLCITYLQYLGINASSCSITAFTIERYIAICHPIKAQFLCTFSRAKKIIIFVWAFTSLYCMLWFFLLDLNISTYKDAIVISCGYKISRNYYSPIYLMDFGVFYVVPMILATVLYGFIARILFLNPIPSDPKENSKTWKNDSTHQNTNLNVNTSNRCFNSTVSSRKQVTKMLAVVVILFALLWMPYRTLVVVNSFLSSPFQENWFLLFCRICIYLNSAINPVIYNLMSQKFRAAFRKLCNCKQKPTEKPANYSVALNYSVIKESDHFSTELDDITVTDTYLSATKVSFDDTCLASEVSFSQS

As for `OCc1c2ccccc2cc2ccccc12`, the Potency entry in [1], in assay [2], in [3], in assay [5], in [7] and in assay [8] was “inactive” in each case. Besides, the Potency entry in assay [10], in assay [11] and in [16] was “inactive” in each case. Also, the molecule was classed as inactive in assay [4], in assay [6], in assay [12], in [13], in [14] and in assay [15]. Besides, the Potency in assay [9] is 54.6 µM (active).

Turning to `CCC(=O)Nc1ccc(O)cc1`, the Potency result in assay [1], in [3], in assay [17], in assay [5], in [18] and in assay [7] was “inactive” throughout. In addition, the Potency result in assay [8], in [9], in assay [10], in assay [11] and in assay [16] was “inactive” throughout. Further, the call in [4], in assay [6], in assay [12], in assay [13], in assay [14] and in [15] was inactive.

As to `CCN(CCCc1ccccc1)CCCc1ccccc1`, the Potency result in assay [1], in assay [5], in assay [7], in assay [8], in assay [9] and in assay [16] was “inactive” throughout. Further, the molecule was classed as inactive in assay [19], in assay [6], in [12], in assay [13] and in [15]. In assay [17], the Potency is 11.9 µM (active).

On to `O=C1Nc2ccc([N+](=O)[O-])cc2C1=O`, for which the Potency result in [1], in [2], in assay [18], in assay [8], in [9] and in assay [10] was “inactive” throughout. The Potency result in assay [11] and in assay [16] was “inactive” in each case. Moreover, the molecule was classed as inactive in assay [19], in assay [4], in [6], in assay [12], in [13] and in [14]. Also, the molecule was classed as inactive in assay [15].

As to `O=C(O)CN(CCN(CC(=O)O)CC(=O)O)CCN(CC(=O)O)CC(=O)O`, the activity change, negative = inhibition in assay [1] was -28.7% [at 19 µM]; in assay [9] it was -12.7% [at 18.9 µM]. Moreover, the activation in [19] is -4.18% [at 19 µM]; in assay [8] it was 9.07% [at 19 µM]; in [14], 3.97% [at 15.8 µM]; in assay [16], -0.051% [at 11.8 µM]. In addition, the Potency in assay [2] was 5.8 µM (active). In addition, the activity change, negative = cytotoxicity in [3] was -0.118% [at 19 µM]; in assay [7], -0.23% [at 19 µM]; in assay [11], -4.49% [at 19 µM]; in assay [13] it was 9.66% [at 15.8 µM]. Further, the viability change, negative = cytotoxic in [12] is 3.31% [at 15.8 µM]. Further, the activity, negative = inhibition in assay [15] was 0.832% [at 10.5 µM].

Consider `CN(CC1(C)CCCO1)S(=O)(=O)c1ccc(Cl)c(S(N)(=O)=O)c1` (centres undefined), for which the Potency entry in assay [1], in [3], in assay [17], in assay [18], in [7] and in assay [8] was “inactive” each time. The Potency entry in assay [10], in assay [11] and in assay [16] was “inactive” in each case. Moreover, the result in assay [19], in assay [4], in assay [6], in [12], in [13] and in assay [14] was inactive. The molecule was called inactive in assay [15].

For the molecule `CCCCCCCOC(=O)CCC`, the Potency result in assay [1], in assay [2], in assay [3], in assay [17], in assay [5] and in assay [18] was “inactive” each time. Moreover, the Potency entry in assay [7], in [8], in assay [9], in [10] and in assay [11] was “inactive” each time. Further, the call in assay [4], in assay [6], in assay [13] and in assay [14] was inactive.
